Measured values taken from PubChem BioAssay (EPA / NIEHS).
Values joined by “and” are separate entries in the source; they are usually repeats but may differ in a detail not shown here. Equal entries are not always repeated. Records with an inconclusive call do not appear. Active and inactive are the calls of the source. How the source made its calls, unless noted: active means hit-call score of the fitted dose curve at least 0.9, where 1 is the maximum; inactive means score below 0.9.

Legend:
[1] = ATG_NFI_CIS: Attagene CIS-FACTORIAL HepG2 Assay for human Nuclear Factor I (NFI) (AID 2282989); conditions: HepG2 cis-regulatory reporter, NFI response element transcription; actives raise or lower the signal
Summary of the method: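 Cells: human liver HepG2, transiently transfected with promoter-regulated reporter transcription units. Exposure 24 h. Detection: fluorescent RT-PCR products separated by capillary electrophoresis, normalised to DMSO negative control.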

[2] = biological target: Myc proto-oncogene protein (Homo sapiens) (UniProt P01106); assay: ATG_Myc_CIS: Attagene CIS-FACTORIAL HepG2 Assay for human Myelocytomatosis (Myc) Proto-Oncogene Transcription Factor (AID 2282990); conditions: HepG2, Attagene cis-reporter transcription factor activity; actives raise or lower the signal
Summary of the method: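 After 24 h chemical treatment of HepG2 cells carrying multiplexed cis-regulated reporter constructs, reporter transcripts quantified by RT-PCR and capillary electrophoresis of fluorescent fragments. Gain or loss fitted against DMSO baseline.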

[3] = ATG_NRF2_ARE_CIS: Attagene CIS-FACTORIAL HepG2 Assay for human Nuclear Factor Erythroid 2 Related Factor 2 (NFR2) response to Antioxidant Response Elements (ARE) (AID 2282992); conditions: HepG2 Attagene ARE/NRF2 reporter, transcription factor activity; actives raise or lower the signal;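 on AC50: reporter mRNA level measured by RT-PCR and capillary electrophoresis fluorescence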
Summary of the method: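 Transient MRTU transfection of HepG2; 24 h compound exposure; TriZol RNA, RT with oligo(dT), PCR, 6-FAM primer extension, HpaI cut, CE. Bidirectional fit vs DMSO.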

[4] = ATG_Oct_MLP_CIS: Attagene CIS-FACTORIAL HepG2 Assay for human Octamer-Binding Transcription Factor (Oct) (AID 2282993); conditions: HepG2 Attagene cis-factorial Oct reporter, mRNA; actives raise or lower the signal
Summary of the method: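 HepG2, transient MRTU transfection, cis promoter elements; 24 h dosing; RT-PCR/CE fluorescence read-out of reporter mRNA; fit both directions vs DMSO.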

[5] = biological target: Cellular tumor antigen p53 (Homo sapiens) (UniProt P04637); assay: ATG_p53_CIS: Attagene CIS-FACTORIAL HepG2 Assay for human p53 Transcription Factor (AID 2282994); conditions: HepG2 p53 cis-element reporter, Attagene mRNA; actives raise or lower the signal
Summary of the method: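 HepG2, transient MRTU transfection (cis promoter elements, endogenous TFs); 24 h dosing; RNA isolation, RT-PCR, 6-FAM primer extension, HpaI digest, CE fluorescence; bidirectional fit vs DMSO.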

[6] = biological target: human Peroxisome Proliferator-activated Receptor delta (PPARd), PPARD (gene 5467) (UniProt Q03181); assay: ATG_PPARd_TRANS: Attagene TRANS-FACTORIAL HepG2 Assay for human Peroxisome Proliferator-activated Receptor delta (PPARd) (AID 2283002; active means hit-call score of the fitted dose curve at least 0.9, where 1 is the maximum)
Summary of the method: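 Read-out is induced reporter mRNA, quantified by RT-PCR with fluorescent labelling and capillary electrophoresis after 24 h dosing. Cells are HepG2 transiently carrying multiple GAL4-UAS reporter units driven by exogenous NR-GAL4 chimeras; DMSO serves as baseline.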

[7] = biological target: Nuclear receptor subfamily 1 group I member 2 (Homo sapiens) (UniProt O75469); assay: ATG_PXR_TRANS: Attagene TRANS-FACTORIAL HepG2 Assay for human Pregnane X Receptor (PXR) (AID 2283008; active means hit-call score of the fitted dose curve at least 0.9, where 1 is the maximum)
Summary of the method: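 Read-out is fluorescence of labelled reporter cDNA fragments separated by capillary electrophoresis after RT-PCR and HpaI digestion. Source: HepG2 cells carrying PXR-GAL4/UAS reporter constructs, treated 24 h; activity fitted upward relative to DMSO.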

[8] = biological target: human Retinoic Acid Receptor gamma (RARg), RARG (gene 5916) (UniProt P13631); assay: ATG_RARg_TRANS: Attagene TRANS-FACTORIAL HepG2 Assay for human Retinoic Acid Receptor gamma (RARg) (AID 2283009; active means hit-call score of the fitted dose curve at least 0.9, where 1 is the maximum)
Summary of the method: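 HepG2 transiently transfected with GAL4-UAS reporter units and chimeric NR-Gal4 constructs; 24 h compound exposure. Reporter mRNA quantified by RT-PCR, FAM labeling, HpaI digestion and capillary electrophoresis; gain-of-signal versus DMSO.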

[9] = BSK_3C_TissueFactor: BioMAP Diversity Plus: 3C Assay for Tissue Factor Biomarker Activity (AID 2282997); conditions: BioMAP 3C HUVEC, tissue factor biomarker readout; actives raise or lower the signal
Summary of the method: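 Human vascular primary cells (umbilical vein endothelium) received test chemical; Tissue Factor was determined by ELISA at 24 h, and both gain and loss of signal versus DMSO were fitted.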

[10] = BSK_3C_uPAR: BioMAP Diversity Plus: 3C Assay for Urokinase-type plasminogen activator receptor (uPAR) Biomarker Activity (AID 2282998); conditions: BioMAP 3C HUVEC, uPAR biomarker ELISA; actives raise or lower the signal
Summary of the method: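 A multiplexed primary-cell system built on human umbilical vein endothelium was used, with chemical present for 24 h before reading. Cell-surface uPAR was detected by ELISA; signal change in either direction counted against DMSO.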

[11] = BSK_4H_Eotaxin3: BioMAP Diversity Plus: 4H Assay for Eotaxin 3 Biomarker Activity (AID 2283000); conditions: primary human endothelial cells (HUVEC); actives raise or lower the signal
Summary of the method: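 Readout is Eotaxin-3 (CCL26) level by ELISA in primary human umbilical vein endothelial cells harvested 24 h after chemical exposure; activity fitted in both directions against DMSO control.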

[12] = biological target: human Peroxisome Proliferator-activated Receptor alpha (PPARa), PPARA (gene 5465) (UniProt Q07869); assay: ATG_PPARa_TRANS: Attagene TRANS-FACTORIAL HepG2 Assay for human Peroxisome Proliferator-activated Receptor alpha (PPARa) (AID 2283001; active means hit-call score of the fitted dose curve at least 0.9, where 1 is the maximum)
Summary of the method: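 Read-out is fluorescence of reporter cDNA fragments resolved by capillary electrophoresis after RT-PCR. Human HepG2 liver cells carried transfected PPARa-Gal4 chimera and GAL4-UAS reporter units, treated 24 h; activity scored as increase over DMSO.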

[13] = read-out: Intercellular Adhesion Molecule 1 (ICAM1), ICAM1 (gene 3383); assay: BSK_3C_ICAM1: BioMAP Diversity Plus: 3C Assay for Intercellular Adhesion Molecule 1 (ICAM1) Biomarker Activity (AID 2283003); conditions: primary human endothelial cells (HUVEC); actives raise or lower the signal
Summary of the method: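 HUVEC primary cells stimulated under 3C conditions; ICAM1 measured by ELISA 24 h after compound dosing. Curves fitted bidirectionally against the DMSO baseline. Overt cytotoxicity checked by SRB staining of parallel cultures.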

[14] = BSK_3C_Proliferation: Cell Proliferation Assessment in the BioMAP Diversity Plus: 3C Assay (AID 2283006); conditions: primary human endothelial cells (HUVEC);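 on AC50: potency may reflect either rise or fall in cell number versus DMSO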
Summary of the method: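 Subconfluent HUVEC (3C system) cultured with chemical; relative cell number read at 48 h by sulforhodamine B total-protein staining (0.1% SRB after 10% TCA fixation, 560 nm). Bidirectional fit relative to DMSO.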

[15] = biological target: Peroxisome proliferator-activated receptor gamma (Homo sapiens) (UniProt P37231); assay: ATG_PPARg_TRANS: Attagene TRANS-FACTORIAL HepG2 Assay for human Peroxisome Proliferator-activated Receptor-gamma (PPARg) (AID 2283007; active means hit-call score of the fitted dose curve at least 0.9, where 1 is the maximum)
Summary of the method: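 Gain-of-signal endpoint relative to DMSO, derived from reporter mRNA levels quantified by RT-PCR and capillary electrophoresis. Cells were HepG2 transiently expressing a chimeric NR-Gal4 construct with GAL4-UAS reporters, exposed to chemicals for 24 h.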

[16] = biological target: human RAR-related Orphan Receptor beta (RORb), RORB (gene 6096) (UniProt Q92753); assay: ATG_RORb_TRANS: Attagene TRANS-FACTORIAL HepG2 Assay for human RAR-related Orphan Receptor beta (RORb) (AID 2283010; active means hit-call score of the fitted dose curve at least 0.9, where 1 is the maximum)
Summary of the method: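 HepG2 cells transiently transfected with GAL4-UAS reporter units expressing chimeric NR-Gal4 protein; reporter mRNA measured 24 h after dosing by RT-PCR, 6-FAM labelling and capillary electrophoresis. Gain-of-signal fitted relative to DMSO baseline.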

[17] = biological target: Retinoic acid receptor alpha (Homo sapiens) (UniProt P10276); assay: ATG_RARa_TRANS: Attagene TRANS-FACTORIAL HepG2 Assay for human Retinoic Acid Receptor alpha (RARa) (AID 2283005; active means hit-call score of the fitted dose curve at least 0.9, where 1 is the maximum)
Summary of the method: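 Reporter transcripts, measured by RT-PCR with fluorescent labeling and capillary electrophoresis after 24 h dosing, reflect activity of an exogenous human RARa–GAL4 fusion in transiently transfected HepG2. Fitted for increase relative to DMSO.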

[18] = ATG_NF_kB_CIS: Attagene CIS-FACTORIAL HepG2 Assay for human Nuclear Factor Kappa B (NF-kB) (AID 2282991); conditions: HepG2 Attagene cis-factorial NF-kB reporter mRNA; actives raise or lower the signal
Summary of the method: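 Measures mRNA induction of an NF-kB-responsive cis-element reporter in HepG2 cells transfected with multiple reporter units, sampled 24 h post-dosing; quantified by fluorescence after RT-PCR and capillary electrophoresis, fitted for activation or inhibition against DMSO.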

Measured: AC50

Chain of human Peroxisome Proliferator-activated Receptor alpha (PPARa), PPARA (gene 5465) (Q07869 whole entry, looked up, the tested form may be a part): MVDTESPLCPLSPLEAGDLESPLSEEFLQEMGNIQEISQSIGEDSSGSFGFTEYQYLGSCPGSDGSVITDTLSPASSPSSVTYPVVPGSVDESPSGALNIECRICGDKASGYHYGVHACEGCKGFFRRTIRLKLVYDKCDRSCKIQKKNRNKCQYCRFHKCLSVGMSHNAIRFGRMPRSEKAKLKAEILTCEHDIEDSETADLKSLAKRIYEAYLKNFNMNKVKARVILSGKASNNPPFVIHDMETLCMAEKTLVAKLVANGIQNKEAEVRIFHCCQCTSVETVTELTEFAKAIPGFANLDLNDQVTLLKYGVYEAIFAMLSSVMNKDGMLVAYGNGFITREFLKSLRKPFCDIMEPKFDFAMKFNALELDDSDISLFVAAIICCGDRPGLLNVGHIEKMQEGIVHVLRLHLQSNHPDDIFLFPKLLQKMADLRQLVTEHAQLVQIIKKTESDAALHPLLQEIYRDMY
Chain of Nuclear receptor subfamily 1 group I member 2 (Homo sapiens) (O75469 whole entry, looked up, the tested form may be a part): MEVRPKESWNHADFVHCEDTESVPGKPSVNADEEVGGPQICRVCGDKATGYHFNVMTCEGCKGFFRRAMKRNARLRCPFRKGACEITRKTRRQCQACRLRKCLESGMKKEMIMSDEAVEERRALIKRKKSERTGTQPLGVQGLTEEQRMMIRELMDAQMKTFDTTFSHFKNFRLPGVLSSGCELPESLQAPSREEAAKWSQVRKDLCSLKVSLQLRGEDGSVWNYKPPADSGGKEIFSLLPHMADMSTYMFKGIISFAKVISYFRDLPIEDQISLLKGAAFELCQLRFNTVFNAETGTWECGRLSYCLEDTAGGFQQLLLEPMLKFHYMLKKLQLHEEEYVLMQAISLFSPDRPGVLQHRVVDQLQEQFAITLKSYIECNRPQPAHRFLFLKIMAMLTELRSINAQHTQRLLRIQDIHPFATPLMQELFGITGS
Chain of human Retinoic Acid Receptor gamma (RARg), RARG (gene 5916) (P13631 whole entry, looked up, the tested form may be a part): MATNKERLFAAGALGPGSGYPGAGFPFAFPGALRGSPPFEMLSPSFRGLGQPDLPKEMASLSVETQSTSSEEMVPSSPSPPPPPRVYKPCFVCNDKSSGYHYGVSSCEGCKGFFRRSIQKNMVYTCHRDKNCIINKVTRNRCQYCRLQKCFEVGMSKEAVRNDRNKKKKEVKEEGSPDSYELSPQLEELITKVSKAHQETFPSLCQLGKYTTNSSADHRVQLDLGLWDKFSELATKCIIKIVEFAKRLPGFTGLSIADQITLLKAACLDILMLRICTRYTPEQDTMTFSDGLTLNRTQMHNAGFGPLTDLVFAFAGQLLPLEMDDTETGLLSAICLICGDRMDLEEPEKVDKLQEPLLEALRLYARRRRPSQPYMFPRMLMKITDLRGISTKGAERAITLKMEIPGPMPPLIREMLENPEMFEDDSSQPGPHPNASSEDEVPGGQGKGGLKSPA
Chain of Myc proto-oncogene protein (Homo sapiens) (P01106 whole entry, looked up, the tested form may be a part): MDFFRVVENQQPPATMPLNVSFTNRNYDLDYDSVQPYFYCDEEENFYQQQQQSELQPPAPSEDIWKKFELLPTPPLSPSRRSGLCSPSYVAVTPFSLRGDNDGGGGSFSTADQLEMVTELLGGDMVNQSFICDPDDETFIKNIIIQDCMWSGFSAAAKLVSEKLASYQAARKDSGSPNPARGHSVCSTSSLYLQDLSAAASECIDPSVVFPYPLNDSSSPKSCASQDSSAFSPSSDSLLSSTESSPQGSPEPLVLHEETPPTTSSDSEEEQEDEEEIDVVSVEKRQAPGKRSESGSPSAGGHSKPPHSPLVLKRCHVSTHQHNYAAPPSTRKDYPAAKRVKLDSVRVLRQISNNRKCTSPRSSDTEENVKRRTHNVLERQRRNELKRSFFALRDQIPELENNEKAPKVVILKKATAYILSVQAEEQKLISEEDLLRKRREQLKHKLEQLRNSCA
Chain of Peroxisome proliferator-activated receptor gamma (Homo sapiens) (P37231 whole entry, looked up, the tested form may be a part): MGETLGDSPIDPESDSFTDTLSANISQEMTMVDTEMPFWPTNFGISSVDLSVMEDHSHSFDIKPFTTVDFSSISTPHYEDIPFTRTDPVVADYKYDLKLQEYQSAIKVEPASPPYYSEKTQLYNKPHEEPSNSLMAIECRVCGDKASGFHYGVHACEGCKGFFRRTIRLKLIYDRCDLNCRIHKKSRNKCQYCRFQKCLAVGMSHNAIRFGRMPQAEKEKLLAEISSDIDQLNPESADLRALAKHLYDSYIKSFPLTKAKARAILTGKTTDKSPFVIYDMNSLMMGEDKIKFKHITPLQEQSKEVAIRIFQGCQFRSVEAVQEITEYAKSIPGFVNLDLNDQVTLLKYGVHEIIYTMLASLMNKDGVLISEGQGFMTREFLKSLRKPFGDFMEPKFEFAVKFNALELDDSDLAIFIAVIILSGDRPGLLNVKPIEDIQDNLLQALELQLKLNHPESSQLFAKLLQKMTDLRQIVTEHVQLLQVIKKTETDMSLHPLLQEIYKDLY
Chain of Cellular tumor antigen p53 (Homo sapiens) (P04637 whole entry, looked up): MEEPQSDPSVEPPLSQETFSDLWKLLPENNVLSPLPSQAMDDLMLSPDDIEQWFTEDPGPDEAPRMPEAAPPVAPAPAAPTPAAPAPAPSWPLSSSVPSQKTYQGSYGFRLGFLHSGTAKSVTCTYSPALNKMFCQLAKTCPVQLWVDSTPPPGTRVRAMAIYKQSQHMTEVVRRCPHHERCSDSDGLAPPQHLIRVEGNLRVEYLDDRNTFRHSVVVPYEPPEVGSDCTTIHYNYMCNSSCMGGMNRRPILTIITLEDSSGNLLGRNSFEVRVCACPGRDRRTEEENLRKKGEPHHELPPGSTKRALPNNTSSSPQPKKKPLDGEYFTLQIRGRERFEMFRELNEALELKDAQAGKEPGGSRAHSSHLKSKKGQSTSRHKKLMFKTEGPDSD
Chain of human Peroxisome Proliferator-activated Receptor delta (PPARd), PPARD (gene 5467) (Q03181 whole entry, looked up, the tested form may be a part): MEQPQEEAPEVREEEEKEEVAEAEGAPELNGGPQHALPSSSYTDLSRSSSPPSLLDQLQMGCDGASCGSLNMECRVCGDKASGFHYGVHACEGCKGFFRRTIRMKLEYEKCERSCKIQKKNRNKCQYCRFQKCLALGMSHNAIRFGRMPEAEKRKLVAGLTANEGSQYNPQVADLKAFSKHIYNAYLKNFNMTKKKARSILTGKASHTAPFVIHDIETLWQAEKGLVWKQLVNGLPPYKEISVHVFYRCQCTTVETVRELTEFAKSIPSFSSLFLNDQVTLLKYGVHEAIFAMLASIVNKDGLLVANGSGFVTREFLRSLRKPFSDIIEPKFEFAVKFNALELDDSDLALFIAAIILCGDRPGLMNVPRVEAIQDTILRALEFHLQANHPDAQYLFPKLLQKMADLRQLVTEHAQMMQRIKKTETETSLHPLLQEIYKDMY
Chain of human RAR-related Orphan Receptor beta (RORb), RORB (gene 6096) (Q92753 whole entry, looked up, the tested form may be a part): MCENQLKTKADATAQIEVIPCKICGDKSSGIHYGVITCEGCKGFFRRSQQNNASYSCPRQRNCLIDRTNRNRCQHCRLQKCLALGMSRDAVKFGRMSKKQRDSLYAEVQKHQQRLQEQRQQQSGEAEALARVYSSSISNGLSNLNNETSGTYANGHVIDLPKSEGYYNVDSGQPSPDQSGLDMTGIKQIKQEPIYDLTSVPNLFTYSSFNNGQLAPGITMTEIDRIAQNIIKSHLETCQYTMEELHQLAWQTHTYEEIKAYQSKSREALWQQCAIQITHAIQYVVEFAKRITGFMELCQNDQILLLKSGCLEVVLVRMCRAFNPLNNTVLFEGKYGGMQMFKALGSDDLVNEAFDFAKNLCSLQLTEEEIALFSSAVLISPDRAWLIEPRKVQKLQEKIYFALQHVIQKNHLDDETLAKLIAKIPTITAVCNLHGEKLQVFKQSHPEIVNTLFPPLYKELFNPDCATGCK
Chain of Retinoic acid receptor alpha (Homo sapiens) (P10276 whole entry, looked up, the tested form may be a part): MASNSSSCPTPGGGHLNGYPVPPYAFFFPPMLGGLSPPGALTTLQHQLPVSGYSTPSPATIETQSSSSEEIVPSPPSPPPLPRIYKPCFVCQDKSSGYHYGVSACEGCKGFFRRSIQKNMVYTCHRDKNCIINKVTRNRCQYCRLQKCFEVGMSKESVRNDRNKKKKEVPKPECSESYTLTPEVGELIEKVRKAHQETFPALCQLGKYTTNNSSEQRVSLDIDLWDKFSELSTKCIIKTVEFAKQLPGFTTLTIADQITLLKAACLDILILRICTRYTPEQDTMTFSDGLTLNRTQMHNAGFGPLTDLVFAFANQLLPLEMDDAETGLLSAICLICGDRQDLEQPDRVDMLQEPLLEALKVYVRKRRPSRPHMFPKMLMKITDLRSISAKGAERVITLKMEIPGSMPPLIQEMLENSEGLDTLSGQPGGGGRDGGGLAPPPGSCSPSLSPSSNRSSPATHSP

CCCCOCCOC(=O)c1ccccc1C(=O)OCCOCCCC
active: [3] 37.7 µM | [7] 7.61 µM
inactive: [1] | [2] | [4] | [5] | [6] | [8]

CC(=O)OC(C)(C)C1CC=C(C)CC1 (stereo unspecified)
active: [9] 29.8 µM | [10] 32.3 µM | [11] 33.3 µM | [14] 28.4 µM | [7] 33.8 µM
not listed: [4] | [6] | [8] | [17] | [18]
inactive: all other assays above

CCCCCC1C(=O)CCC1CC(=O)OC (stereo unspecified)
inactive: [1] | [2] | [3] | [5] | [12] | [17] | [15] | [7] | [8]

OCC(F)(OC(F)(F)C(F)(OC(F)(F)C(F)(F)C(F)(F)F)C(F)(F)F)C(F)(F)F (stereo unspecified)
inactive: [9] | [10] | [11] | [13]
active: [14] 3.78 µM and 2.59 µM

CCC(C)(C)C1CCC(=O)CC1
inactive: [2] | [18] | [3] | [4] | [5] | [17] | [15] | [8]
active: [7] 15.3 µM

O=C1Cc2ccccc2C1
inactive: [6] | [15]
active: [7] 27.9 µM

CC1=CC(O)CC(C)(C)C1 (stereo unspecified)
inactive: [2] | [18] | [4] | [5] | [15] | [7]

O=S(=O)(O)CCCN1CCOCC1
inactive: [1] | [4] | [5] | [12] | [6] | [15] | [7]

CCCCCCCCCO
inactive: [2] | [4] | [5] | [12] | [15] | [7]

C=C(C)C(=O)OCCC(F)(F)C(F)(F)C(F)(F)C(F)(F)C(F)(F)C(F)(F)C(F)(F)C(F)(F)F
inactive: [9] | [10] | [11] | [13] | [14]

CCCC[N+](C)(CCCC)CCCC
inactive: [1] | [2] | [3] | [4] | [12] | [16]

C=C(F)C(=O)OC(C(F)(F)F)C(F)(F)F
inactive: [9] | [10] | [11] | [13] | [14]

C[N+](C)(C)CCO
inactive: [1] | [2] | [4] | [6] | [15] | [7]
active: [3] 101 µM

CCO[Si](CCC#N)(OCC)OCC
inactive: [2] | [18] | [3] | [4] | [12] | [15] | [7]
